The results in this text go back to PubChem BioAssay (EPA / NIEHS).

Each structure is given as a SMILES string. The source made the active and inactive calls. How the source made its calls: active means hit-call score of the fitted dose curve at least 0.9, where 1 is the maximum; inactive means score below 0.9.

Test [1] deals with Bile acid receptor (Homo sapiens) (UniProt Q96RI1). Nature of the test: ATG_IR1_CIS: Attagene CIS-FACTORIAL HepG2 Assay for human Nuclear Receptor Subfamily 1 Group H Member 4 (NR1H4), IR1 submotif (AID 2282946). The conditions noted are these: IR1 reporter transcription, actives raise or lower the signal. The gist of the method: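 HepG2 cells transiently transfected with multiplexed cis-element reporter units read endogenous transcription factor activity. After 24 h compound exposure, reporter mRNA was quantified by RT-PCR, fluorescent labelling, HpaI digestion and capillary electrophoresis; bidirectional fitting versus DMSO baseline.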

Test [2] in a line: ATG_ISRE_CIS: Attagene CIS-FACTORIAL HepG2 Assay for human Interferon Regulatory Factor 1 (IRF1) binding to an Interferon-Stimulated Response Element (ISRE) (AID 2282948). The conditions noted are these: HepG2 ISRE cis-reporter (Attagene), mRNA transcription readout; actives raise or lower the signal. In a few lines: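 Read-out: fluorescent RT-PCR products resolved by capillary electrophoresis, reporting endogenous transcription factor activity via ISRE-driven reporter mRNA in transfected HepG2 cells dosed for 24 h; gain or loss fitted relative to DMSO.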

Test [3] is described as follows: ATG_M_32_CIS: Attagene CIS-FACTORIAL HepG2 Assay for M32 Transcription Factor (Internal Marker) (AID 2282949).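 Further: background control marker of the multiplexed CIS panel rather than a real target.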 The conditions noted are these: HepG2 Attagene cis-factorial M32 reporter, mRNA; actives raise or lower the signal. The gist of the method: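 HepG2 transfectants (cis-regulated reporter transcription units) dosed 24 h. Reporter mRNA by RT-PCR plus CE, analysed as gain or loss relative to DMSO.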

Test [4] is described as follows: ATG_M_06_CIS: Attagene CIS-FACTORIAL HepG2 Assay for M06 Transcription Factor (Internal Marker) (AID 2282950). The conditions noted are these: HepG2 Attagene CIS-FACTORIAL M06 internal marker reporter; actives raise or lower the signal. In a few lines:
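Fluorescence-labelled RT-PCR products from cis-promoter reporter units, cut with HpaI and resolved by capillary electrophoresis, give the signal. Cells are human HepG2, dosed for 24 h. Serves as background control, fitted relative to DMSO.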

Test [5] has as its target Hypoxia-inducible factor 1-alpha (Homo sapiens) (UniProt Q16665). Nature of the test: ATG_HIF1a_CIS: Attagene CIS-FACTORIAL HepG2 Assay for human Hypoxia Inducible Factor 1 (HIF1A) (AID 2282951). The conditions noted are these: HepG2 Attagene cis-factorial HIF1a reporter transcription; actives raise or lower the signal. The gist of the method: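 HepG2, transient cis-reporter library, 24 h dosing. RNA → RT (oligo dT) → PCR → 6-FAM primer extension → HpaI → CE. Bidirectional curve fit vs DMSO.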

Test [6] addresses Hepatocyte nuclear factor 6 (Homo sapiens) (UniProt Q9UBC0). Briefly: ATG_HNF6_CIS: Attagene CIS-FACTORIAL HepG2 Assay for human Hepatocyte Nuclear Factor 6 (HNF6) (AID 2282952). The conditions noted are these: HepG2 Attagene cis-factorial HNF6 reporter transcription; actives raise or lower the signal. In a few lines: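 Endogenous transcription factor activity in human HepG2 liver cells was captured through cis-regulated reporter constructs. After 24 h treatment, reporter mRNA was measured by RT-PCR with capillary electrophoresis, and activity was fitted in both directions relative to DMSO.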

The target of test [7] is Heat shock factor protein 1 (Homo sapiens) (UniProt Q00613). Nature of the test: ATG_HSE_CIS: Attagene CIS-FACTORIAL HepG2 Assay for human Heat Shock Transcription Factor 1 (HSE) (AID 2282953). The conditions noted are these: HepG2 HSE cis-reporter, Attagene RNA transcription; actives raise or lower the signal. The gist of the method:
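After a 24 h incubation with test chemical, transfected HepG2 cells were harvested for RNA; reporter transcripts were measured by RT-PCR and capillary electrophoresis. Values reflect gain or loss of signal relative to DMSO.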

A short description of test [8]: ATG_MRE_CIS: Attagene CIS-FACTORIAL HepG2 Assay for human Metal Responsive Element (MRE) (AID 2282954). The conditions noted are these: HepG2 MRE cis-reporter transcription, Attagene multiplex; actives raise or lower the signal. In a few lines: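 Endogenous MRE-dependent transcription read as reporter mRNA in transiently transfected human HepG2 cells at 24 h. RNA reverse-transcribed, PCR-amplified, labelled and resolved by capillary electrophoresis; gain or loss relative to DMSO.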

Test [9] deals with Paired box protein Pax-6 (Homo sapiens) (UniProt P26367). Nature of the test: ATG_Pax6_CIS: Attagene CIS-FACTORIAL HepG2 Assay for human Paired Box 6 (PAX6) (AID 2282956). The conditions noted are these: HepG2 CIS-FACTORIAL PAX6 reporter transcription, RNA readout; actives raise or lower the signal. In a few lines: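 Readout: reporter transcript fluorescence after RT-PCR and capillary electrophoresis. Cells: HepG2, transiently transfected with cis-regulated MRTUs. Exposure 24 h. Gain or loss of signal fitted bidirectionally relative to DMSO.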

The nature of test [10]: ATG_PXRE_CIS: Attagene CIS-FACTORIAL HepG2 Assay for human Pregnane X Receptor Element (PXRE) (AID 2282957). The conditions noted are these: HepG2 Attagene CIS-FACTORIAL PXRE reporter, mRNA; actives raise or lower the signal. In a few lines:
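Endogenous transcription factor activity in HepG2 was gauged through induction of reporter mRNA driven by a cis-regulating promoter element, sampled 24 h post-treatment. Activity was fitted in both directions against DMSO negative control.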

Test [11] is described as follows: ATG_PPRE_CIS: Attagene CIS-FACTORIAL HepG2 Assay for human Peroxisome Proliferator-activated Response Element (PPRE) (AID 2282958). The conditions noted are these: HepG2 PPRE cis-element reporter, Attagene transcription factor profiling; actives raise or lower the signal. The gist of the method:
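Transcript-level reporter induction in transfected HepG2 cells after 24 h chemical exposure, quantified by fluorescence from RT-PCR products separated by capillary electrophoresis.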

Test [12] can be described thus: ATG_RORE_CIS: Attagene CIS-FACTORIAL HepG2 Assay for human RAR-related Orphan Receptor Element (RORE) (AID 2282959). The conditions noted are these: HepG2 Attagene cis-factorial RORE reporter, mRNA; actives raise or lower the signal. In a few lines:
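Multiplexed reporter assay measuring mRNA induction from a cis promoter element in transiently transfected HepG2 cells after 24 h treatment. Detection via RT-PCR and capillary electrophoresis fluorescence; DMSO serves as baseline.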

Test [13] in a line: ATG_Sox_CIS: Attagene CIS-FACTORIAL HepG2 Assay for human SRY-box transcription factor (SOX) (AID 2282960). The conditions noted are these: HepG2 Attagene cis-factorial SOX reporter, mRNA; actives raise or lower the signal. In a few lines:
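Cells were transfected with reporter constructs under cis-regulatory promoters, then exposed to chemicals for 24 h. Reporter transcripts were quantified by fluorescence after RT-PCR and capillary electrophoresis; activity was fitted in both directions against DMSO.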

For test [14], the target named is Transcription factor Sp1 (Homo sapiens) (UniProt P08047). Nature of the test: ATG_Sp1_CIS: Attagene CIS-FACTORIAL HepG2 Assay for human Specificity Protein 1 (Sp1) (AID 2282961). The conditions noted are these: HepG2 Sp1 cis-reporter transcription, actives raise or lower the signal. The gist of the method:
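Measures mRNA induction of an Sp1-linked reporter in HepG2 cells 24 h post-dosing. Multiplexed reporters read by RT-PCR and capillary electrophoresis; DMSO serves as negative control and baseline.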

A short description of test [15]: ATG_SREBP_CIS: Attagene CIS-FACTORIAL HepG2 Assay for human Sterol Regulatory Element Binding (SREBP) (AID 2282962). The conditions noted are these: HepG2 Attagene cis-factorial SREBP reporter, mRNA; actives raise or lower the signal. In a few lines: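 Readout: fluorescent reporter-transcript peaks resolved by capillary electrophoresis after RT-PCR. Cells were human HepG2 carrying transfected cis-promoter reporter constructs, dosed for 24 h. Gain or loss of signal was fitted against DMSO controls.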

Test [16] deals with Signal transducer and activator of transcription 3 (Homo sapiens) (UniProt P40763). Briefly: ATG_STAT3_CIS: Attagene CIS-FACTORIAL HepG2 Assay for human Signal Transducer and Activator of Transcription 3 (STAT3) (AID 2282963). The conditions noted are these: HepG2, Attagene cis-factorial STAT3 reporter transcription; actives raise or lower the signal. The gist of the method:
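Readout is reporter transcript quantified by RT-PCR and capillary electrophoresis, with 6-FAM primer extension and HpaI digestion. Total RNA is taken 24 h after dosing transiently transfected HepG2 carrying cis-regulated reporter units. Bidirectional fit against DMSO.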

Test [17] is described as follows: ATG_TA_CIS: Attagene CIS-FACTORIAL HepG2 Assay for human TA Basal Promoter (AID 2282964). The conditions noted are these: HepG2 Attagene CIS-factorial TA basal promoter reporter; actives raise or lower the signal. The gist of the method: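 Multiplexed mRNA reporter assay, HepG2, 24 h. Reporter cDNA amplified, 6-FAM primer-extended, HpaI-cut, CE-sized; DMSO = negative control and baseline.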

The nature of test [18]: ATG_TCF_b_cat_CIS: Attagene CIS-FACTORIAL HepG2 Assay for human T-Cell-Factor with beta-catenin (TCF/b-cat) (AID 2282965). The conditions noted are these: HepG2 TCF/beta-catenin cis-reporter transcription, actives raise or lower the signal. The gist of the method: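 Endogenous transcription factor activity is captured through cis-promoter reporter constructs transiently introduced into human HepG2 liver cells. Induced reporter mRNA is measured after 24 h and fitted bidirectionally relative to DMSO.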

The nature of test [19]: ATG_PBREM_CIS: Attagene CIS-FACTORIAL HepG2 Assay for human Phenobarbital-responsive Enhancer Module (PBREM) (AID 2282955). The conditions noted are these: HepG2 PBREM cis-reporter, Attagene multiplexed transcription; actives raise or lower the signal. In a few lines:
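HepG2, transient MRTU transfection, 24 h dosing; RNA → oligo(dT) RT → PCR → 6-FAM extension → HpaI → CE. Bidirectional fit vs DMSO.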

Chain of Bile acid receptor (Homo sapiens) (Q96RI1 whole entry, looked up): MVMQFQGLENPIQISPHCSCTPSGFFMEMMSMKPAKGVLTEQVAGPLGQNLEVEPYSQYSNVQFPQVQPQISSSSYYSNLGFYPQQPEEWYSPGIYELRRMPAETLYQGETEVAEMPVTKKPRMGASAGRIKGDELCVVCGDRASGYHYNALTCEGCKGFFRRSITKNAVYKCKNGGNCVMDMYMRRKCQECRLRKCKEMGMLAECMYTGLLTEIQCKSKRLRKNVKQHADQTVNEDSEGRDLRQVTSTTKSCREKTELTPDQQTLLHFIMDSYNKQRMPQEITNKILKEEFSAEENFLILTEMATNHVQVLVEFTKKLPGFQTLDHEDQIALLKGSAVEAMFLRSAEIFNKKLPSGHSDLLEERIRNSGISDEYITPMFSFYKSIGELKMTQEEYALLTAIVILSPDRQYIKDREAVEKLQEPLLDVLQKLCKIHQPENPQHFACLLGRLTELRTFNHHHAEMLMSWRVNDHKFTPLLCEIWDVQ
Chain of Heat shock factor protein 1 (Homo sapiens) (Q00613 whole entry, looked up): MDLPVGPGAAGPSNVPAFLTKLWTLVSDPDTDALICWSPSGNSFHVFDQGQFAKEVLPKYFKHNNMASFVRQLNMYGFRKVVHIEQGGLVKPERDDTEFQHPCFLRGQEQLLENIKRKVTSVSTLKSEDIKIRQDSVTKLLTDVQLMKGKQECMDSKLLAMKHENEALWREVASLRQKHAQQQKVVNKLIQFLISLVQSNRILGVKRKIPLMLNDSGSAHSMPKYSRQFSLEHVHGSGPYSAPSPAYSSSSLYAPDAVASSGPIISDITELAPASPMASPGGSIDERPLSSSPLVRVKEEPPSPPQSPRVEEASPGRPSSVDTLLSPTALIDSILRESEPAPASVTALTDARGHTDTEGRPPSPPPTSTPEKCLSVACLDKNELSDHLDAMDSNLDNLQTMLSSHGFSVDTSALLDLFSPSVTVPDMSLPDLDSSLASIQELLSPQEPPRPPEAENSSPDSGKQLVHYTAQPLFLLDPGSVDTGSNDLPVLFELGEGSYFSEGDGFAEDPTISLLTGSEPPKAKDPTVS
Chain of Hypoxia-inducible factor 1-alpha (Homo sapiens) (Q16665 whole entry, looked up): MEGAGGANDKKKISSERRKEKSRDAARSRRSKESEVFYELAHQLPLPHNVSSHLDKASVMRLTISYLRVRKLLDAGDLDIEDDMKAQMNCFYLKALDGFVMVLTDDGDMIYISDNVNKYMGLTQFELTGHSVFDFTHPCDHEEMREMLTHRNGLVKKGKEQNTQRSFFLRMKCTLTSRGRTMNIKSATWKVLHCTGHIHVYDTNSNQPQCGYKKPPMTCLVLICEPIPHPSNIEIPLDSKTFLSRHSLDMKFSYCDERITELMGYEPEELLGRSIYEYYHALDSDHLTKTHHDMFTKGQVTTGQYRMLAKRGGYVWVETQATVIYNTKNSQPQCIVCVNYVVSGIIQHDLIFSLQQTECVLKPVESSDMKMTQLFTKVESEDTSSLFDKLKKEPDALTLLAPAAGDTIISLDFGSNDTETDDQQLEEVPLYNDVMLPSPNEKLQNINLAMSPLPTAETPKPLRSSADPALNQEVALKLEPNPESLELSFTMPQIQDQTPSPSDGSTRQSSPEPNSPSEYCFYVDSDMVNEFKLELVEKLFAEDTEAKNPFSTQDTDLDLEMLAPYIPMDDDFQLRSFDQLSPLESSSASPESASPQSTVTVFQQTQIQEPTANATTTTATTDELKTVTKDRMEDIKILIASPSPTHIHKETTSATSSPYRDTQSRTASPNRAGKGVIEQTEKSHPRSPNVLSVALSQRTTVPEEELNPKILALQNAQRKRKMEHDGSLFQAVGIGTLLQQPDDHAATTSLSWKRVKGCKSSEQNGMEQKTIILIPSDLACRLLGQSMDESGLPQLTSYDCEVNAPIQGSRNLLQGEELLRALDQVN
Chain of Paired box protein Pax-6 (Homo sapiens) (P26367 whole entry, looked up): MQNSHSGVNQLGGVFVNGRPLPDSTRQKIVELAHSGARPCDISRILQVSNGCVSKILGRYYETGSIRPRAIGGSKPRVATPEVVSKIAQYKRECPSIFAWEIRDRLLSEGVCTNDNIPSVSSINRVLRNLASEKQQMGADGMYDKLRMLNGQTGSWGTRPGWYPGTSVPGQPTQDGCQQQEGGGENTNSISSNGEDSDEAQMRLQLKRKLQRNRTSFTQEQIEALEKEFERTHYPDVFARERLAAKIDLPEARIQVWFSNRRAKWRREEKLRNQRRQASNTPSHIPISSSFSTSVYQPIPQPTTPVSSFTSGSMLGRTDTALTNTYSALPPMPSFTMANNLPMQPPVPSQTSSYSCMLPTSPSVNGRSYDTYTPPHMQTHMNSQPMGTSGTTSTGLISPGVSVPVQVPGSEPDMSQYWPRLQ
Chain of Hepatocyte nuclear factor 6 (Homo sapiens) (Q9UBC0 whole entry, looked up): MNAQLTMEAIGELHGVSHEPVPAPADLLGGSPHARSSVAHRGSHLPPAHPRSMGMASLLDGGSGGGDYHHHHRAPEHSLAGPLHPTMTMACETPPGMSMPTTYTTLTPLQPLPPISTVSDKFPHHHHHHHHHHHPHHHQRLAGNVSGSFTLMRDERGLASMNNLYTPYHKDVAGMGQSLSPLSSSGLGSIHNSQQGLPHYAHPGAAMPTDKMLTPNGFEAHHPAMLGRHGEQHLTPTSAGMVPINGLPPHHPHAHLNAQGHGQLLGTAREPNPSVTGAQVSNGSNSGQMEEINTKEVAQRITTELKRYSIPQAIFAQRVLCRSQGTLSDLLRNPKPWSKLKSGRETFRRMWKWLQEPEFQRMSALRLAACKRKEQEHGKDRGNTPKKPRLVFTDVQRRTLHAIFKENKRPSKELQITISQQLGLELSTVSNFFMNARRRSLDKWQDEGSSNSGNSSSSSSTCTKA
Chain of Transcription factor Sp1 (Homo sapiens) (P08047 whole entry, looked up): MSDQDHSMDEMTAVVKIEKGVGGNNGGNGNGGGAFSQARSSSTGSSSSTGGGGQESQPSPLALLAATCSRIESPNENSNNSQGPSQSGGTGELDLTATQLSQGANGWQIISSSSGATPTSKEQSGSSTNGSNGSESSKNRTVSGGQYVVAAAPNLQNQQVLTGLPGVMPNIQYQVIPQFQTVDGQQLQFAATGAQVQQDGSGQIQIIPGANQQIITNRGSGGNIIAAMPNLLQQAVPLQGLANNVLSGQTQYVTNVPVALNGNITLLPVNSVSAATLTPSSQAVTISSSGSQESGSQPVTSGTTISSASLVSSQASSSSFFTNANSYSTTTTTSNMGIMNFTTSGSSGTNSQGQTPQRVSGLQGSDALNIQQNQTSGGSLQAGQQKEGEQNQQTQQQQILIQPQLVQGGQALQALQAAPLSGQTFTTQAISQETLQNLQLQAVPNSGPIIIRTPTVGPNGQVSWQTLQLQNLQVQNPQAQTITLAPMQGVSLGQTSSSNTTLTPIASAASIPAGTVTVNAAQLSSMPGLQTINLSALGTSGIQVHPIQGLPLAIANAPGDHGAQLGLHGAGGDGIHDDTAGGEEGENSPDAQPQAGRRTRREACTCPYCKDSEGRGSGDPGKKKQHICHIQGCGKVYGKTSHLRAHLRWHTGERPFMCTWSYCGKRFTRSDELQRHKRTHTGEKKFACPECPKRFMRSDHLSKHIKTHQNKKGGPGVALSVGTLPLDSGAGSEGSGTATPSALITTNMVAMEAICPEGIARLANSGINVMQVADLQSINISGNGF
Chain of Signal transducer and activator of transcription 3 (Homo sapiens) (P40763 whole entry, looked up): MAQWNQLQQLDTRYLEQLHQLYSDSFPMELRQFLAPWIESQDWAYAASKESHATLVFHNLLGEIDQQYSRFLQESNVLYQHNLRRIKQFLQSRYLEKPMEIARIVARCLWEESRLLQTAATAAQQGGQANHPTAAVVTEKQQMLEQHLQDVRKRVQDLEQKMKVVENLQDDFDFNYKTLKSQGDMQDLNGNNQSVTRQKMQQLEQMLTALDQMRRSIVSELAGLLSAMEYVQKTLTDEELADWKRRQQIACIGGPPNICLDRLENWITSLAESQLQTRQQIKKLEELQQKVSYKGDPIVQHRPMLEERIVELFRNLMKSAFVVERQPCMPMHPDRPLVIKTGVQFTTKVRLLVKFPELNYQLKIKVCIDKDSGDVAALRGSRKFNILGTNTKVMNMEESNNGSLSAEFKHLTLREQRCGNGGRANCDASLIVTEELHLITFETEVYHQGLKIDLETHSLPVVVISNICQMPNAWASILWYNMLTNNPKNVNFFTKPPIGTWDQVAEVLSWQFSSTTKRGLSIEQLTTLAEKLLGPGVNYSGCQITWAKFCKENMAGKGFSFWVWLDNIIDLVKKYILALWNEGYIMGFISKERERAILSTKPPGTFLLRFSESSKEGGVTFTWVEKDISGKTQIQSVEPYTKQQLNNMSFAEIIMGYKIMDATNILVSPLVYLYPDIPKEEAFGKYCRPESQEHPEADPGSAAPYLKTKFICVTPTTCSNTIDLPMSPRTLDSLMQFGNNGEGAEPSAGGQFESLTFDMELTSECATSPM

Turning to `COc1cc([C@@H]2c3cc4c(cc3[C@@H](O[C@@H]3O[C@@H]5CO[C@@H](C)O[C@H]5[C@H](O)[C@H]3O)[C@H]3COC(=O)[C@H]23)OCO4)cc(OC)c1O`, the outcome in test [1], in test [2], in test [3], in test [4], in test [5] and in test [6] was inactive. The molecule was called inactive in test [7], in test [8], in test [9], in test [11], in test [12] and in test [13]. For the same molecule, the result in test [14], in test [15], in test [16], in [17] and in test [18] was inactive. In addition, the AC50 (as a rule, the concentration giving half of the maximal activity seen) in [10] is 35.2 µM (active).

In the case of `COc1ccccc1[N+](=O)[O-]`, the result in test [1], in test [2], in test [3], in [4], in test [5] and in test [6] was inactive. The molecule was classed as inactive in test [7], in [8], in [19], in test [12], in test [14] and in [15]. Also, the molecule was called inactive in [16], in [17] and in [18]. The AC50 in test [10] was 71.7 µM (active).

As to `CCCCCCC(=O)c1ccccc1`, the molecule was called inactive in test [1], in [2], in test [3], in test [5], in test [6] and in test [7]. In addition, the molecule was called inactive in test [8], in test [19], in test [9], in [11], in test [12] and in test [13]. The result in test [14], in test [15], in test [16], in test [17] and in test [18] was inactive. Besides, the AC50 in test [10] is 43.2 µM (active).

On to `OCc1cccc(Oc2ccccc2)c1`, for which the molecule was called inactive in test [1], in [2], in test [3], in [4], in test [5] and in [6]. Also, the molecule was classed as inactive in test [8], in [19], in test [9], in test [11], in test [12] and in [13]. Further, the outcome in test [14], in test [15], in test [16] and in [17] was inactive. Further, in test [10], the AC50 is 27.4 µM (active).

Turning to `CCOc1ccc(NC(=O)CC(C)O)cc1` (configuration not stated), the outcome in [1], in test [2], in test [3], in [4], in test [6] and in [7] was inactive. For the same molecule, the outcome in [8], in [9], in test [10], in test [11], in test [12] and in test [13] was inactive. In addition, the outcome in test [14], in test [15], in test [16], in test [17] and in test [18] was inactive.

Take `CCN(CC)C(=O)N(CC)CC`: the outcome in [1], in test [2], in test [3], in test [5], in [6] and in [7] was inactive. Besides, the result in test [8], in [19], in test [9], in test [11], in [12] and in test [13] was inactive. Moreover, the call in [14], in test [15] and in test [16] was inactive. In [10], the AC50 is 52 µM (active).

On to `c1ccc(CCc2ccccc2)cc1`, for which the molecule was classed as inactive in [1], in test [2], in test [3], in [4], in [5] and in test [6]. Besides, the call in [7], in test [8], in test [19], in test [9], in test [11] and in [12] was inactive. The molecule was classed as inactive in test [13], in test [15], in test [17] and in test [18]. The AC50 in test [10] was 26.1 µM (active); in test [14] it was 169 µM (active).

With `OCCc1ccccc1`, the result in [1], in test [2], in [3], in [4], in test [5] and in test [6] was inactive. For the same molecule, the result in test [7], in test [8], in test [9], in [10], in test [11] and in test [12] was inactive. For the same molecule, the molecule was called inactive in test [13], in [14], in test [15], in [17] and in test [18].
